Laboratory results taken from PubChem BioAssay AID1745849 (National Center for Advancing Translational Sciences (NCATS), 2022).
Among all 2,100 compounds or so, about 320 (15%) were called active. Another 52% or so got no clear call; they are omitted. The call rests on the fitted dose curve; in most records, active means well fitted cell-killing curve with a large enough effect; inconclusive means small, poorly fitted or top-dose-only effect, or effect the other way; inactive means flat fitted curve, though single readings scatter. This is one part of the list.

Test: Viability Counterscreen for CMV-Luciferase Assay of Inhibitors of ATXN expression; further: nearly all actives have a fitted effect of over 55% in size
Conditions: HEK-293 CMV-luciferase cells viability, protease fluorescence, 24 h; activity change, negative = cytotoxicity: at the top concentration
Procedure, shortened: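 In the same wells, a multiplexed format measured viability and then the CMV-luciferase signal in HEK-293 cells following 24 hr compound exposure at several concentrations. The viability substrate was Gly-Phe-AFC at 25 uM final.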
On the % scale 0 is the no-effect control and ±100 the full control effect; potency means the concentration at half of the fitted maximal effect.

| SMILES | activity change, negative = cytotoxicity | Potency |
| --- | --- | --- |
| O=C(CNC(=O)c1ccccc1O)N/N=C/c1cc(Br)ccc1OC(=O)/C=C/c1ccco1 | 13% (inactive) |  |
| Cc1c(N/N=C(\C#N)C(=O)c2ccccc2)c(=O)n(-c2ccccc2)n1C |  | 11.2 µM (active) |
| CC(=O)N1c2ccc(S(=O)(=O)N3CCC(C(=O)N4CCN(c5ccc(Cl)cc5)CC4)CC3)cc2CC1C (stereo not given) | -27.4% [at 57.5 µM] (inactive) |  |
| CCN(CC)CCNc1ccc(CO)c2sc3ccccc3c(=O)c12 |  | 25.1 µM (active) |
| O=C(Nc1ccc(Cc2ccncc2)cc1)c1ccc(S(=O)(=O)N2CCCC2)cc1 | -23.7% [at 57.5 µM] (inactive) |  |
| Cc1nc2cc(NC(=O)CSc3nc4c(C)cccc4cc3C#N)ccc2s1 | -1.01% [at 57.5 µM] (inactive) |  |
| O=C(c1ccco1)N1CCN(c2ncnc3scc(-c4cccs4)c23)CC1 | -21.1% (inactive) |  |
| O=C(Oc1c(CN2CCOCC2)cc(Cl)c2cccnc12)c1ccccc1F | 18.9% [at 57.5 µM] (inactive) |  |
| CCN(CC)CCNC(=O)CCc1c(C)nc2c(c(C)nn2-c2ccc(C)cc2)c1C |  | 3.55 µM (active) |
| COc1ccc(CCNC2=C(Cl)C(=O)N(Cc3ccccc3)C2=O)cc1OC | 8.74% (inactive) |  |
| COc1cccc(OC)c1C(=O)OCC(=O)NC(=O)NCc1ccccc1 | 2.4% (inactive) |  |
| Cc1nc2ccccc2c(=O)n1/N=C/c1c(O)ccc2oc3c(c12)CCCC3 | -28.7% [at 57.5 µM] (inactive) |  |
| CC(C)c1cccc(C(C)C)c1Nc1cn[nH]c1 | -15.4% (inactive) |  |
| O=C(N/N=C/c1ccccc1O)c1cccc(C(F)(F)F)c1 | -7.41% (inactive) |  |
| Cc1ccc(C(=O)CN2C(=O)c3ccccc3S2(=O)=O)cc1 | 1.75% (inactive) |  |
| CCC(=O)OC1(C(C)=O)CCC2C3CCC4=CC(=O)CCC4(C)C3CCC21C (stereo not given) | -2.45% [at 57.5 µM] (inactive) |  |
| NC(N)=N/N=C/c1ccc2cccc(OCc3ccccc3)c2n1 |  | 14.1 µM (active) |
| Cc1ccc(OCCn2cc(/C=N/NC(=O)c3ccncc3)c3ccccc32)cc1 | -6.17% [at 57.5 µM] (inactive) |  |
| Cc1cc(C)c(C(O)c2ncc(-c3cccc4ccccc34)[nH]2)c(C)c1 (stereo not given) | -7.88% (inactive) |  |
| COc1ccc(NC(=O)c2cc(-c3cc(Cl)ccc3OC)n[nH]2)cc1OC |  | 0.398 µM (active) |
| CCc1ccc(OCC(=O)N/N=C(\C)c2ccc(O)cc2O)cc1 | -18.9% (inactive) |  |
| COc1cccc(/C=N/NC(=O)c2cc(-c3ccccn3)nc3ccccc23)c1O |  | 2.82 µM (active) |

| SMILES | activity change, negative = cytotoxicity | Potency |
| --- | --- | --- |
| COC1=C(C)C(O)=C(C(=O)/C=C/c2ccccc2)C(=O)C1(C)C | -17.6% [at 57.5 µM] (inactive) |  |
| Cc1ccc(C)c(S(=O)(=O)N2CCN(c3ncnc4sccc34)CC2)c1 | -8.19% (inactive) |  |
| CNc1ccccc1C(=O)OC(C)C(=O)Nc1ccc(Cl)cn1 (stereo not given) | -0.359% (inactive) |  |
| CCCOCc1ccc(O)c2ncccc12 | -7.03% [at 57.5 µM] (inactive) |  |
| N#Cc1ccc(-c2nc3cc(Cl)ccc3c(=O)n2O)cc1 | -23.8% (inactive) |  |
| COc1ccc(O)c(/C=N/NC(=O)c2ccc(N3CCCC3=O)cc2)c1 | -7.9% [at 57.5 µM] (inactive) |  |
| CC1=CC(C)(C)N2C(=O)C3(SCC(=O)N3c3ccc(F)cc3)c3cc(C)cc1c32 (stereo not given) | -24% (inactive) |  |
| CC(=O)c1cc(CN2CCC(C(=O)Nc3cccc(-c4cscn4)c3)CC2)cs1 | -11.1% [at 57.5 µM] (inactive) |  |
| CCN(CC)CCNc1ccnc2cc(Cl)ccc12 | -21.7% (inactive) |  |
| COc1ccc(C(=O)c2c(C)c3ccccc3n2CC(O)CNC(C)C)cc1 (stereo not given) |  | 17.8 µM (active) |
| Cc1cccc(N=C2NN=C(c3c(C)[nH]c4ccccc34)CS2)c1 |  | 25.1 µM (active) |
| Cc1nn(-c2ccccc2)c(N2CCCC2)c1/C=N/NC(=O)c1cc2ccccc2cc1O | -4.71% (inactive) |  |
| Cc1ccc(/C=C2\SC(=S)N(CCCC(=O)NC3CCCC3)C2=O)cc1 | -8.21% [at 57.5 µM] (inactive) |  |
| Cc1ccccc1SCC(=O)N1CCN(c2ccc(C(F)(F)F)cn2)CC1 | -1.97% (inactive) |  |
| Cc1ccc(C)c(N2CCN(C(=O)CCCCCn3c(=S)[nH]c4ccc(N5CCOCC5)cc4c3=O)CC2)c1 | -23.9% (inactive) |  |
| O=C(NCCc1csc(-c2cccnc2)n1)c1cccc(Cl)c1 | -14.5% [at 57.5 µM] (inactive) |  |
| N#Cc1cc2cc3c(cc2nc1SCC(=O)N1CCOCC1)OCCO3 | 0.63% (inactive) |  |
| CC[n+]1c(/C=C/c2c[nH]c3ccccc23)ccc2cc(C)ccc21 |  | 12.6 µM (active) |
| CC(=O)c1cccc(-c2ccnc3c2CC(C(=O)Nc2ccc(F)c(Cl)c2)O3)c1 (stereo not given) | -24.2% (inactive) |  |
| COc1ccc(-c2nnc(NC(=O)c3ccc(S(=O)(=O)N4COCC4(C)C)cc3)o2)cc1 | -19.2% (inactive) |  |
| NNc1ncnc2sc3c(c12)CCC3 | -10.3% [at 57.5 µM] (inactive) |  |
| O=C(C(Br)=Cc1ccccc1)c1ccccc1 |  | 7.94 µM (active) |

| SMILES | activity change, negative = cytotoxicity | Potency |
| --- | --- | --- |
| COC(=O)c1ccccc1S(=O)(=O)NNC(=O)Nc1ccccc1 | 7.74% (inactive) |  |
| Cc1cccc(N2CCN(C(=O)CNC(=O)Cc3ccccc3)CC2)c1C | 3.13% (inactive) |  |
| O=C(N/N=C/c1ccc([N+](=O)[O-])o1)c1ccc2c(c1)OCO2 |  | 17.8 µM (active) |
| CCc1c(C)nc2ncnn2c1N1CCC(C(=O)Nc2ccc(C)cc2)CC1 | 10.1% [at 57.5 µM] (inactive) |  |
| COc1ccc(C(=O)Nn2c(SCC(=O)c3ccccc3)nc3ccccc3c2=O)cc1 | -22.5% [at 57.5 µM] (inactive) |  |
| C(=N\Nc1ccc2nncn2n1)/c1ccccn1 |  | 11.2 µM (active) |
| Cc1cccc(OCCSc2nc3ncnc(N)c3[nH]2)c1 | -23.6% [at 57.5 µM] (inactive) |  |
| COc1cccc(-c2cc3nc(-c4ccccc4)cc(N4CCN(C(=O)c5ccoc5)CC4)n3n2)c1 | -24.5% (inactive) |  |
| COc1cccc(C2CC(c3c(-c4ccccc4)c4cc(Cl)ccc4[nH]c3=O)=NN2S(C)(=O)=O)c1OC (stereo not given) | -22.3% (inactive) |  |
| O=C(NC1CCN(Cc2ccccc2)CC1)c1cccc(S(=O)(=O)Nc2ccc(SC(F)F)cc2)c1 | -17.8% [at 57.5 µM] (inactive) |  |
| Cn1c(CO)c(-c2ccccc2)c2cc([N+](=O)[O-])ccc21 | 3.4% (inactive) |  |
| CN(C)CCNC(=O)c1cccc(-c2cnc3c(NC=O)cc(-c4cccc(C(F)(F)F)c4)cn23)c1 |  | 22.4 µM (active) |
| CCC1=C(OC(=O)N(CC)CC)N2C(=O)OC(=NCCc3c[nH]c4ccccc34)[C@]2(Cc2ccccc2)[C@H]2C1=CC[C@H]1C(=O)N(c3ccccc3)C(=O)[C@H]12 | -10.1% [at 57.5 µM] (inactive) |  |
| Cn1c(SCC(=O)N/N=C/c2ccc([N+](=O)[O-])s2)nnc1-c1ccccc1 |  | 20 µM (active) |
| Cc1cccc(OCCn2cc(/C=N/NC(=O)c3ccncc3)c3ccccc32)c1 | -14.6% (inactive) |  |
| CC(C)C(=O)Nc1ccc(C(=O)N/N=C/c2cc(Br)cc(Br)c2O)cc1 | 17.3% [at 57.5 µM] (inactive) |  |
| O=C(CCN1C(=O)C2CC=CCC2C1=O)Nc1nc(-c2ccc(F)c(F)c2)cs1 (stereo not given) | -9.32% [at 57.5 µM] (inactive) |  |
| O=C(O)CSc1cc(NS(=O)(=O)c2ccc(Cl)cc2)c2ccccc2c1O | -8.84% [at 57.5 µM] (inactive) |  |
| CN1C/C(=C/c2cccnc2)C(=O)/C(=C/c2cccnc2)C1 | 0.33% (inactive) |  |
| O=C(N/N=C/c1ccccc1O)/C(=C/c1ccccc1)CCO | -7.96% (inactive) |  |
| Cc1sc2nc(CN3CCCC3)nc(N3CCC(C(N)=O)CC3)c2c1C | -6.87% [at 57.5 µM] (inactive) |  |
